The values below come from PubChem BioAssay (NCATS).

Inconclusive results are not listed. Values without a mark were called inactive. Activity calls are given as the source filed them. Calls come from the whole dose curve; as a rule, active = well fitted inhibition curve with a large enough effect; inconclusive = small, poorly fitted or top-dose-only effect; inactive = no such curve, though single readings can be large or run the other way.
% is set by controls: 0 for no effect and ±100 for the full control effect; potency is the fitted concentration of half-maximal effect.

The subject of this assay is Zika virus NS2B-NS3 protease (linked construct). The assay can be described thus: Primary screen NINDS Rhodamine qHTS for Zika virus inhibitors (AID 1347160). Note: nearly all actives have a fitted effect of over 55% in size. As to conditions: purified NS2B-NS3 protease, Rhodamine110 substrate fluorescence; series mostly up to 57.1 µM; activity change, negative = inhibition: at the top concentration. An excerpt: Avindra Nath, Ph.D., National Institute of Neurological Disorders and Stroke (NINDS), Bethesda, MD
Radhakrishnan Padmanabhan, Ph.D., Georgetown University (GU), Washington D.C.
Zika Virus causes congenital defects, including microcephaly and is associated with Guillain-Barre syndrome, eningoencephalitis and myelitis in infected adult. […] Using a target-based approach, we hope to establish a screening paradigm to uncover novel, cell-active NS2B-NS3 protease (Zika Virus) specific inhibitors from NCATS' collection of small molecules using qHTS.
Four assay panel was created to identify potential Zika Virus inhibitors. Namely, (1) GU unlinked NS2B-NS3 AMC tagged protease qHTS, (2) GU unlinked NS2B-NS3 Rhodamine tagged protease qHTS, (3) NINDS linked NS2B-NS3 AMC tagged protease qHTS, (4) NINDS linked NS2B-NS3 Rhodamine tagged protease qHTS. Active compounds were re-acquired and re-screened to confirm inhibition. Inhibitors were further screened against various confirmatory and counterscreens in dose response format.
Early Translation Branch (ETB)
National Center for Advancing Translational Sciences (NCATS), Rockville, MD
National Institute of Health (NIH), Bethesda, Maryland
For the linked assay, Nath lab (NINDS) provided the purified linked NS2B-NS3 protease which is consists of hydrophilic domain of NS2B linked to the NS3 protease domain by a flexible (-[…]-) linker. Control compound aprotinin is obtained from Thermo Scientific (#78432; Waltham, Massachusetts). Rhodamine110 substrate ([N-Cbz]-Nle-Lys-Arg-Arg-Rhod110-Arg-Arg-Lys-Nle-[N-Cbz]) was purchased from either Genscript or Bachem.
1536-well Protease (Rhodamine110 Substrate) Assay:
Briefly, 3 microL of enzyme (25 nM final concentration), in assay buffer (10 mM Tris-HCl pH 8.0 with 0.01% Tween 20) were dispensed into a 1,536-well solid-bottom black plate (Greiner Bio One, Monroe, NC). Twenty-three nL of compounds (final concentration range 7.28 nM to 114 microM) or control Aprotinin (final concentration range 3.47 nM to 114 microM) were transferred via Wako Pin-tool (Wako Automation, Richmond, VA). Samples were incubated (room temperature, protected from light) for 15 minutes followed by a 1 microL Rhodamine110 substrate addition (1.5 microM final concentration). Plates were then immediately read on a ViewLux High-throughput CCD imager (PerkinElmer, Waltham, MA) equipped with FITC fluorescence optics (480(20) nm excitation, 540(25) nm emission), then incubated (room temperature, protected from light) for 15 minutes (~15% conversion). The change in fluorescence intensity over the 15-minute reaction period was normalized against no-inhibitor and no-enzyme controls and the resulting percent inhibition data were fitted to a 4-parameter Hill equation. Aprotinin was used as intraplate control.
(Quantitative high-throughput screening tests each substance at several concentrations.)
Regarding `CCCCCCCOc1cc2c(cc1/C(C)=C/c1ccc(C(=O)O)cc1)C(C)(C)CCS2(=O)=O`, the Potency was 2510 nM (active). For `CC(=O)OC/C(=C/C(=O)O)CC[C@@H]1C(C=O)=CC[C@@H]2C(C)(C)CCC[C@@]12C`, the “activity change, negative = inhibition” value was -3.78% [at 33.1 µM]. As for `Cc1ccc(-c2cn3c4c(sc3n2)CCCC4)cc1`, the “activity change, negative = inhibition” value was 43%. Turning to `CNC(=O)c1ccc2c(c1)CCO[C@H]2CCN1CCN(c2ccc(OC)cc2)CC1`, the molecule was called inactive. Same read-out and setting: as for `CN(C)c1ccnc2sc3c(=O)n(N4CCCCCC4)cnc3c12`, the entry is “inactive”.

Consider `O=c1cc(N2CCOCC2)nc2c3ccccc3ccn12`, for which the “activity change, negative = inhibition” value was -1.84%. Consider `COC(=O)C[C@H]1C(C)(C)[C@H](OC(=O)c2ccccc2)C2CC3=C4CC(=O)O[C@@H](c5ccoc5)[C@]4(C)CCC3[C@@]1(C)C2=O` (stereo not given in full), for which the “outcome” value is “inactive [at 33.1 µM]”. As for `COc1cccc(CN(C(=O)CC(C)(C)C)[C@H]2C[C@H](C(=O)N3CCNCC3)N(Cc3ccc4c(c3)OCO4)C2)c1`, the “activity change, negative = inhibition” value was 9.37%. The same measure, in the same setting: the same measure for `C=C1C(=O)O[C@@H]2C[C@H](C)[C@@H]3CC(=O)C(C)=C3C[C@H]12`: 12.8%. The same measure, in the same setting: the same measure for `O=c1[nH]cnc2c([C@@H]3N[C@H](CO)[C@@H](O)[C@H]3O)c[nH]c12`: -4.55%; for `Cc1nc(-c2cn3c(n2)-c2ccc(-c4cnn(C(C)(C)C(N)=O)c4)cc2OCC3)n(C(C)C)n1`: 23.6%. The same measure, in the same setting: as for `CCOc1cn(-c2ccc(F)cc2C)nc1C(=O)Nc1ccc(Oc2ccnc3cc(OC)c(OC)cc23)c(F)c1`, the figure is 44.2%; as for `C=C[C@]1(C)C[C@H](O)[C@H]2C(=C)C(=O)O[C@@H]2[C@H]1C(=C)CO`, -13.5%.

Consider `O=C(NCC(=O)N1CCCC1)Nc1ccc2cnccc2c1`, for which the result was inactive. On the same count and under the same terms, the same measure for `OC(CC1c2ccccc2-c2cncn21)C1CCCCC1` (stereo not given): “inactive”. On to `COc1cc(OC)c(NC(=O)c2ccc(Cc3cc4c(cc3C)C(C)(C)CCC4(C)C)o2)c(OC)c1`, for which the “activity change, negative = inhibition” value was -25.4%.

As to `COc1ccccc1C(=O)Nc1cc2c(cc1N1CCCC1)n(C)c(=O)n2C`, the “activity change, negative = inhibition” value was 6.15%. Still for that read-out and setting: as for `CC(C)C[C@@H]1NC(=O)[C@@H](Cc2ccccc2)NC(=O)C(CCCCCC(=O)C2CO2)NC(=O)[C@@H]2CCCCN2C1=O` (stereo not given in full), the figure is 6.16% [at 33.1 µM]; as for `O=C(NCC1(c2nc(-c3ccccc3)cs2)CCOCC1)c1cccc(-c2noc(C(F)(F)F)n2)c1`, -13.3%.

Turning to `COc1cc2c(cc1NS(=O)(=O)c1ccc(Br)cc1C)n(C)c(=O)n2C`, the “activity change, negative = inhibition” value is 17.4%.

Take `CCN(CCNC(=O)Nc1ccccc1Br)c1cccc(C)c1`: the “activity change, negative = inhibition” value was -1.85%. On to `C=C1C(=O)OC2/C=C(\C)CC/C=C(\C=O)C(OC)C(OC(=O)C(C)CC)C12` (stereo not given), for which the “activity change, negative = inhibition” value was -23.6% [at 33.1 µM]. Still for that read-out and setting: the same measure for `C/C=C(/C=C(C)/C=C/C=C/C=C(\C)C(=O)C12OC1C(O)(CCO)NC2=O)C(=O)OC` (stereo not given): -7.19% [at 33.1 µM]; for `NS(=O)(=O)c1ccc(NC(=O)Nc2ccc(F)cc2)cc1`: 11.6%. As to `COC(=O)C[C@H]1[C@]2(C)C3=C(C)[C@H](c4ccoc4)C[C@H]3O[C@@H]2[C@H](O)C2[C@](C)(C(=O)OC)C=CC(=O)[C@@]21C` (stereo not given in full), the “activity change, negative = inhibition” value is 11.7% [at 33.1 µM]. On the same count and under the same terms, the same measure for `C=C(C)C1=C[C@@]2(C)C(=CC1=O)CC[C@@H](O)[C@@H]2C`: 12.2%; for `NC(=O)C1=CC2C3C=CC2C(OC3=O)O1` (stereo not given): -3.73% [at 112 µM].

As to `C=C1C(=O)OC2/C=C(\C)CC3C=C(CC/C=C(\C)CCC12)C(=O)O3` (stereo not given), the “activity change, negative = inhibition” value is 15.1% [at 33.1 µM].

Turning to `C[C@@]12C(=O)N(c3ccc(C(=O)Nc4cccc5cccnc45)cc3)C(=O)[C@@H]1[C@@H]1C=C[C@H]2C1`, the “activity change, negative = inhibition” value is 0.854%. Turning to `Cc1ccc(S(=O)(=O)N2CCC[C@H]2c2ccc(F)cc2)cc1`, the “activity change, negative = inhibition” value was -0.736%. On the same count and under the same terms, as for `Cc1c(NC(=O)c2cc3c(s2)CCCC3)cccc1-c1cn(C)c(=O)c(Nc2ccc(C3C(=O)N(C)CCN3C)cc2)n1` (stereo not given), the figure is -5.49%; as for `Nc1ncnc2c1nc(Cl)n2C1OC2COP(=O)(O)OC2C1O` (stereo not given), 18.5%.

Consider `Cc1nc(Nc2cnn(C3CCNCC3)c2)nc2c1N(C)C(=O)c1cc3ccccc3cc1N2C`, for which the “activity change, negative = inhibition” value is 178%. Turning to `CC(C)(O)c1ccc2c(c1)ncn2-c1cccc(-c2ccccc2C#N)c1`, the “activity change, negative = inhibition” value was 5.55%. The same measure, in the same setting: as for `CC(C)S(=O)(=O)NC[C@H](C)c1ccc(-c2ccc(CCNS(C)(=O)=O)cc2)cc1`, the figure is 2.96%. Regarding `Oc1cccc(C2NC(=S)Nc3cccc(F)c32)c1` (stereo not given), the outcome was inactive. The same measure, in the same setting: as for `COc1cc(Br)c(S(=O)(=O)Nc2ccc(Cl)c(O[C@@H]3CCN(C)C3)c2)cc1OC`, the entry is “inactive”.

Turning to `Cc1ccc(-c2ncc[nH]2)cc1NC(=O)c1ccc(OCc2ccccn2)cc1`, the molecule was classed as inactive. Turning to `C=C1C(=O)O[C@H]2C3=C(C)CCC[C@]3(C)C(=O)C[C@@H]12`, the “activity change, negative = inhibition” value was 12%. Same read-out and setting: as for `Cc1nc2c(C(F)(F)F)cccc2nc1-c1ccc(-c2cccc(S(C)(=O)=O)c2)cc1`, the figure is -23.6%.
